The other results are listed elsewhere or left out. Activity calls are given as the source filed them.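 How the source made its calls: active means inhibition reaching about 45% at 4 µM in either replicate (limit read from the data); inactive means the rest.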

A short description of this assay: lowers stimulated NF-kB luciferase signal in Jurkat – cell-based, luminescence, single concentration, T-cell NF-kB inhibitor project, confirmation (AID 435020).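 Further: plate controls were PMA/ionomycin stimulated DMSO wells for no effect and unstimulated DMSO wells for full effect.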 The settings on record: PMA/ionomycin-induced, 16 h, at 4 µM, hits give high values.
For orientation: inhibition means the relative decrease from the control value, in per cent. In the case of `O=C(CCNC(=O)c1ccc(Br)cc1)Nc1cccc(S(=O)(=O)N2CCCCC2)c1`, the inhibition was 0.65% (inactive).
Then `COc1ccc(CC(=O)Nc2nc(-c3ccc(F)c(F)c3)cs2)cc1OC`, with 58.5% (active).
Then `Cc1ccc(SCCSc2ncccn2)cc1`, with -64.3% (inactive); and `COc1cc(/C=N/O)ccc1OCc1ccc([N+](=O)[O-])cc1`, with -119% (inactive); and `CSc1nc(N(C)NC(=O)c2cccc(C)c2)c2ccccc2n1`, with 57.2% (active).
Under `CCOc1ccc(NC(=O)c2ccc(NC(=O)COC(=O)c3ccc(NC(=O)CC#N)cc3)cc2)cc1` stands -36.5% (inactive).
For `Cc1cc(N)n2nc(-c3ccc(C(C)(C)C)cc3)cc2n1`, the inhibition is -164% (inactive).
Under `O=C(NCC#CCSc1nnc(-c2cccc3ccccc23)o1)c1cccs1` stands 62.8% (active).
Under `O=C(NCCC1CCCCN1S(=O)(=O)c1cccs1)C(=O)Nc1ccc(F)cc1F` (stereo not given) stands -3.5% (inactive); under `COc1ccc(-n2ncc3c(N4CCc5ccccc54)ncnc32)cc1`, -93.4% (inactive).
Under `COc1cc(N=Cc2c(O)[nH]c3ccccc23)cc(OC)c1OC` stands -14% (inactive).
`O=C(NCc1ccc2c(c1)OCO2)c1cc([N+](=O)[O-])ccc1N1CCOCC1`: the inhibition is 38.1% (inactive).
Take `N=c1c2c(-c3ccccc3)c(-c3ccccc3)n(Cc3ccccc3)c2ncn1CCCO`: the inhibition was 24.1% (inactive).
For the compound `Cn1nccc1C(=O)NC1CCCc2c1cnn2-c1ccccc1F` (stereo not given), the inhibition is 68.1% (active).
Regarding `CC(C)c1ccc(NC(=O)NC2CCCCC2)cc1`, the inhibition was -175% (inactive).
In the case of `COc1ccc(-c2csc(-c3cccs3)n2)cc1OC`, the inhibition was -54.3% (inactive).
With `CC(C)CC(=O)N/C(N)=N/c1nc2ccccc2s1`, the inhibition is -131% (inactive).
As for `CC(C)Sc1ncnc2c1cnn2-c1ccccc1`, the inhibition is -138% (inactive).
Then `Cc1ccc(N2CCN(c3ccc([N+](=O)[O-])cn3)CC2)c(C)c1`, with 15.2% (inactive).
Under `O=C(CSC(=S)N1CCCCC1)c1c(F)cccc1F` stands -113% (inactive); under `COc1ccc(C)c(Cn2c(-c3nonc3N)nc3ccccc32)c1`, 44.8% (inactive).
Under `COc1ccc(CNS(=O)(=O)c2cc(-c3cc(C)no3)ccc2C(C)C)cc1` stands 41.9% (inactive); under `COc1ccccc1C1C2=C(COC2=O)Nc2cc3c(cc21)OCO3` (stereo not given), 23.4% (inactive).
Regarding `Cn1c(-c2ccc(F)cc2)cc2onc(-c3ccccc3Cl)c2c1=O`, the inhibition is -96.3% (inactive).
Under `CCCOc1ccccc1C1CC(=O)Nc2cc3c(cc21)OCO3` (stereo not given) stands 62% (active); under `CCOc1ccc2[nH]c3nc(SCC(=O)NC4CCCC4)nnc3c2c1`, 14.2% (inactive).
Take `CCN(CC)c1ccc(/C=N/NC(=O)c2cnccn2)c(O)c1`: the inhibition was -7.5% (inactive).
Under `O=C(Nc1ccc(CSc2ccccc2)cc1)c1ccc(CN2CCOCC2)cc1` stands 62.3% (active); under `CCCC(=O)Nc1nc2ccc(NC(=O)c3c(F)c(F)c(OC)c(F)c3F)cc2s1`, 40.9% (active); under `CC[C@]1(O)CC2CN(CCc3c([nH]c4ccccc34)[C@@](C(=O)OC)(c3cc4c(cc3OC)N(C=O)[C@H]3[C@@](O)(C(=O)OC)[C@H](OC(C)=O)[C@]5(CC)C=CCN6CC[C@]43[C@@H]65)C2)C1` (stereo not given in full), 62.8% (active).
Then `Cc1cccc(N(C)C(=O)c2cc3c(=O)[nH]c4ccc(C)cc4c3s2)c1`, with 16.9% (inactive).
Then `Cc1ccc(NC(=O)c2csc3c2CCCC3)cc1`, with -157% (inactive).
Take `O=C(/C=C/c1ccc([N+](=O)[O-])o1)NNC(=O)c1ccc(F)cc1`: the inhibition was 45.4% (inactive).
Under `C=CCn1c(SCc2c(C)noc2C)nc2sc3c(c2c1=O)CCC(C)C3` (stereo not given) stands 27.9% (inactive).
Then `CCOc1cccc(/C=C/c2ccc3ccccc3n2)c1OC(C)=O`, with -131% (inactive); and `COc1ccccc1NC1=NC(c2ccc(Cl)cc2)N=C(N)N1` (stereo not given), with 18.7% (inactive); and `COc1ccc(CS(=O)/C(Cl)=C(/Cl)C(=O)Nc2ccc(OC)nc2)cc1` (stereo not given), with 95.7% (active).
Under `Cc1cc(=O)oc2cc(OCC3CC(c4ccccc4Cl)=NO3)ccc12` (stereo not given) stands 54.6% (active).
For `COc1cc(SC)ccc1C(=O)NCCOc1ccccc1Cl`, the inhibition is -81.7% (inactive).
Under `Cc1ccc(O)c(NC(=O)COc2cc(C)ccc2C)c1` stands 0.55% (inactive).

The values above are taken from PubChem BioAssay.
